# Measurements from PubChem BioAssay (NCI).
# About 83,000 compounds went through this panel and 20% of them were active in at least one assay; those are over-represented in the sample as a whole.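 Single-dose data. Exposure time 48 hours. Values below 10 considered active.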 Values without a mark were called inactive. The source made the active and inactive calls.
# Columns and labels:
# Test in all cases: NCI-60 one-dose screen, 48 h (100 = growth as untreated, 0 = no growth, -100 = all killed)
# NCI-H23 lung = tested on: NCI-H23 lung
# NCI-H226 lung = tested on: NCI-H226 lung
# NCI-H322M lung = tested on: NCI-H322M lung
# HOP-62 NSCLC = tested on: HOP-62 NSCLC
# NCI-H460 lung = tested on: NCI-H460 lung
# HOP-92 NSCLC = tested on: HOP-92 NSCLC
# NCI-H522 lung = details: 10 µM unless noted
# A549/ATCC NSCLC = tested on: A549/ATCC NSCLC
# 786-0 renal = tested on: 786-0 renal
# COLO 205 colon = tested on: COLO 205 colon
# DU-145 prostate = tested on: DU-145 prostate
# K-562 leukemia = tested on: K-562 leukemia
# MALME-3M melanoma = tested on: MALME-3M melanoma
# MDA-MB-231 breast = tested on: MDA-MB-231 breast
# RXF 393 renal = tested on: RXF 393 renal
# SF-268 CNS = tested on: SF-268 CNS
# SF-295 CNS = tested on: SF-295 CNS
# SF-539 CNS = tested on: SF-539 CNS
# UACC-257 melanoma = details: 10 µM unless noted
# M14 melanoma = tested on: M14 melanoma
smiles,measurement,setting,value
CC(C)(C)c1ccc(O)c(C2CCCCC2)c1,growth,NCI-H23 lung; 10 µM unless noted,98%
same,growth,NCI-H226 lung; 10 µM unless noted,104%
same,growth,NCI-H322M lung; 10 µM unless noted,105%
same,growth,HOP-62 NSCLC; 10 µM unless noted,107%
same,growth,NCI-H460 lung; 10 µM unless noted,107%
same,growth,HOP-92 NSCLC; 10 µM unless noted,96.6%
same,growth,NCI-H522 lung,83.6%
same,growth,A549/ATCC NSCLC; 10 µM unless noted,95.9%
same,growth,786-0 renal; 10 µM unless noted,99.8%
same,growth,COLO 205 colon; 10 µM unless noted,103%
same,growth,DU-145 prostate; 10 µM unless noted,102%
same,growth,K-562 leukemia; 10 µM unless noted,89.8%
same,growth,MALME-3M melanoma; 10 µM unless noted,115%
same,growth,MDA-MB-231 breast; 10 µM unless noted,106%
same,growth,RXF 393 renal; 10 µM unless noted,90.9%
same,growth,SF-268 CNS; 10 µM unless noted,99.4%
same,growth,SF-295 CNS; 10 µM unless noted,130%
same,growth,SF-539 CNS; 10 µM unless noted,121%
same,growth,UACC-257 melanoma,86.6%
same,growth,M14 melanoma; 10 µM unless noted,122%
C=CCOc1ccc(N=NC(C#N)C#N)cc1,growth,NCI-H23 lung; 10 µM unless noted,75.7%
same,growth,NCI-H226 lung; 10 µM unless noted,84.5%
same,growth,NCI-H322M lung; 10 µM unless noted,93%
same,growth,HOP-62 NSCLC; 10 µM unless noted,52.3%
same,growth,NCI-H460 lung; 10 µM unless noted,104%
same,growth,HOP-92 NSCLC; 10 µM unless noted,-13.1% (active)
same,growth,NCI-H522 lung,-12.9% (active)
same,growth,A549/ATCC NSCLC; 10 µM unless noted,86.3%
same,growth,786-0 renal; 10 µM unless noted,78.8%
same,growth,COLO 205 colon; 10 µM unless noted,22.1%
same,growth,DU-145 prostate; 10 µM unless noted,77.8%
same,growth,K-562 leukemia; 10 µM unless noted,38.2%
same,growth,MALME-3M melanoma; 10 µM unless noted,3.69% (active)
same,growth,MDA-MB-231 breast; 10 µM unless noted,69.7%
same,growth,RXF 393 renal; 10 µM unless noted,51.1%
same,growth,SF-268 CNS; 10 µM unless noted,102%
same,growth,SF-295 CNS; 10 µM unless noted,92.7%
same,growth,SF-539 CNS; 10 µM unless noted,87%
same,growth,UACC-257 melanoma,42.1%
same,growth,M14 melanoma; 10 µM unless noted,66.4%
CCC(CCCN(CC)CCc1ccccc1)OC(=O)c1cc(OC)c(OC)c(OC)c1 (stereo not drawn),growth,NCI-H23 lung; 10 µM unless noted,81.5%
same,growth,NCI-H226 lung; 10 µM unless noted,89.7%
same,growth,NCI-H322M lung; 10 µM unless noted,72.2%
same,growth,HOP-62 NSCLC; 10 µM unless noted,68.7%
same,growth,NCI-H460 lung; 10 µM unless noted,101%
same,growth,HOP-92 NSCLC; 10 µM unless noted,86.4%
same,growth,NCI-H522 lung,69.6%
same,growth,A549/ATCC NSCLC; 10 µM unless noted,75.1%
same,growth,786-0 renal; 10 µM unless noted,89.9%
same,growth,COLO 205 colon; 10 µM unless noted,81.1%
same,growth,DU-145 prostate; 10 µM unless noted,104%
same,growth,K-562 leukemia; 10 µM unless noted,76.4%
same,growth,MALME-3M melanoma; 10 µM unless noted,98.9%
same,growth,MDA-MB-231 breast; 10 µM unless noted,78.8%
same,growth,RXF 393 renal; 10 µM unless noted,89.7%
same,growth,SF-268 CNS; 10 µM unless noted,82.7%
same,growth,SF-295 CNS; 10 µM unless noted,90.1%
same,growth,SF-539 CNS; 10 µM unless noted,93.1%
same,growth,UACC-257 melanoma,85.4%
same,growth,M14 melanoma; 10 µM unless noted,90.1%
NC(=S)N/N=C/c1ccc(Cl)s1,growth,NCI-H23 lung; 10 µM unless noted,106%
same,growth,NCI-H226 lung; 10 µM unless noted,97.4%
same,growth,NCI-H322M lung; 10 µM unless noted,101%
same,growth,HOP-62 NSCLC; 10 µM unless noted,109%
same,growth,NCI-H460 lung; 10 µM unless noted,101%
same,growth,HOP-92 NSCLC; 10 µM unless noted,97.5%
same,growth,NCI-H522 lung,98.6%
same,growth,A549/ATCC NSCLC; 10 µM unless noted,106%
same,growth,786-0 renal; 10 µM unless noted,105%
same,growth,COLO 205 colon; 10 µM unless noted,105%
same,growth,DU-145 prostate; 10 µM unless noted,106%
same,growth,K-562 leukemia; 10 µM unless noted,99.5%
same,growth,MALME-3M melanoma; 10 µM unless noted,104%
same,growth,MDA-MB-231 breast; 10 µM unless noted,110%
same,growth,RXF 393 renal; 10 µM unless noted,99.9%
same,growth,SF-268 CNS; 10 µM unless noted,102%
same,growth,SF-295 CNS; 10 µM unless noted,103%
same,growth,SF-539 CNS; 10 µM unless noted,100%
same,growth,UACC-257 melanoma,104%
same,growth,M14 melanoma; 10 µM unless noted,105%
CN(Cc1cnc2nc(N)nc(N)c2n1)c1ccc(C(=O)NC(CCC(=O)O)C(=O)O)cc1 (stereo not drawn),growth,NCI-H23 lung; 10 µM unless noted,23.4%
same,growth,NCI-H226 lung; 10 µM unless noted,30.2%
same,growth,NCI-H322M lung; 10 µM unless noted,48.6%
same,growth,HOP-62 NSCLC; 10 µM unless noted,43%
same,growth,NCI-H460 lung; 10 µM unless noted,16.4%
same,growth,HOP-92 NSCLC; 10 µM unless noted,37.1%
same,growth,NCI-H522 lung,29.2%
same,growth,A549/ATCC NSCLC; 10 µM unless noted,19.8%
same,growth,786-0 renal; 10 µM unless noted,13.7%
same,growth,COLO 205 colon; 10 µM unless noted,58.5%
same,growth,DU-145 prostate; 10 µM unless noted,26.7%
same,growth,K-562 leukemia; 10 µM unless noted,18.7%
same,growth,MALME-3M melanoma; 10 µM unless noted,43.8%
same,growth,MDA-MB-231 breast; 10 µM unless noted,82.8%
same,growth,RXF 393 renal; 10 µM unless noted,46.1%
same,growth,SF-268 CNS; 10 µM unless noted,25.5%
same,growth,SF-295 CNS; 10 µM unless noted,20%
same,growth,SF-539 CNS; 10 µM unless noted,22.2%
same,growth,UACC-257 melanoma,53%
same,growth,M14 melanoma; 10 µM unless noted,10.9%
O=C(Nc1cccc(Br)c1)Oc1cccc2cccnc12,growth,NCI-H23 lung; 10 µM,106%
same,growth,NCI-H23 lung; 100 µM,-21% (active)
same,growth,NCI-H226 lung; 10 µM,106%
same,growth,NCI-H226 lung; 100 µM,63.1%
same,growth,NCI-H322M lung; 10 µM,117%
same,growth,NCI-H322M lung; 100 µM,84.9%
same,growth,HOP-62 NSCLC; 10 µM,102%
same,growth,HOP-62 NSCLC; 100 µM,50.1%
same,growth,NCI-H460 lung; 10 µM,104%
same,growth,NCI-H460 lung; 100 µM,8.11% (active)
same,growth,HOP-92 NSCLC; 10 µM,83%
same,growth,HOP-92 NSCLC; 100 µM,49.2%
same,growth,NCI-H522 lung,-56.9% [100 µM] (active)
same,growth,A549/ATCC NSCLC; 10 µM,99.1%
same,growth,A549/ATCC NSCLC; 100 µM,20.7%
same,growth,786-0 renal; 10 µM,94.9%
same,growth,786-0 renal; 100 µM,88.6%
same,growth,COLO 205 colon; 10 µM,117%
same,growth,COLO 205 colon; 100 µM,51.8%
same,growth,DU-145 prostate; 10 µM,115%
same,growth,DU-145 prostate; 100 µM,35.6%
same,growth,K-562 leukemia; 10 µM,109%
same,growth,K-562 leukemia; 100 µM,12.6%
same,growth,MALME-3M melanoma; 10 µM,114%
same,growth,MALME-3M melanoma; 100 µM,7.15% (active)
same,growth,MDA-MB-231 breast; 10 µM,98.4%
same,growth,MDA-MB-231 breast; 100 µM,15.1%
same,growth,RXF 393 renal; 10 µM,106%
same,growth,RXF 393 renal; 100 µM,55.6%
same,growth,SF-268 CNS; 10 µM,107%
same,growth,SF-268 CNS; 100 µM,20.9%
same,growth,SF-295 CNS; 10 µM,97.4%
same,growth,SF-295 CNS; 100 µM,9.21% (active)
same,growth,SF-539 CNS; 10 µM,97.1%
same,growth,SF-539 CNS; 100 µM,9.58% (active)
same,growth,UACC-257 melanoma,7.41% [100 µM] (active)
same,growth,M14 melanoma; 10 µM,99.4%
same,growth,M14 melanoma; 100 µM,16%
